We go through 30 molecules from PubChem BioAssay (NCATS).

The source made the active and inactive calls. The call rests on the fitted dose curve.

What all share (test): Confirmatory Screen for Target Class Profiling of Small Molecule Inhibitors of Methyltransferases (AID 1745852); on activity change, negative = inhibition: on the % scale 0 is the no-effect control and ±100 the full control effect
Experiment [1] addresses Catechol O-methyltransferase (Homo sapiens) (UniProt P21964). Particulars: MTase-Glo luminescence, SAH detection, recombinant enzyme; measured here: COMT max response; stronger effect = lower value.
Experiment [2] addresses Guanidinoacetate N-methyltransferase (Homo sapiens) (UniProt Q14353). The conditions noted are these: MTase-Glo luminescence, SAH detection, recombinant enzyme; activity change, negative = inhibition: at 57.3 µM (top of the series) unless noted; series mostly up to 57.3 µM.
Experiment [3] concerns the target Nicotinamide N-methyltransferase (Homo sapiens) (UniProt P40261). The conditions noted are these: MTase-Glo luminescence, SAH detection, recombinant enzyme; measured here: NNMT max response; stronger effect = lower value.
Experiment [4] concerns the target Phenylethanolamine N-methyltransferase (Homo sapiens) (UniProt P11086). Particulars: MTase-Glo luminescence, SAH detection, recombinant enzyme; measured here: PNMT max response; stronger effect = lower value.
Potency means the concentration at half of the fitted maximal effect.

Phenylethanolamine N-methyltransferase (Homo sapiens), sequence (P11086 whole entry, looked up): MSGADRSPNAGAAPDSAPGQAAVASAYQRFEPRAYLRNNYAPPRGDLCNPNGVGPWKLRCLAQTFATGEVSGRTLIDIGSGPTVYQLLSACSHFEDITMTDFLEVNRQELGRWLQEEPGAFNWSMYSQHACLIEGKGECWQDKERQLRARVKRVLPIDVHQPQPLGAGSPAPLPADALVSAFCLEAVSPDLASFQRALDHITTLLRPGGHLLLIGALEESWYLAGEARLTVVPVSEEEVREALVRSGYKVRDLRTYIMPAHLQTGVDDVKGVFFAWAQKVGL
Catechol O-methyltransferase (Homo sapiens), sequence (P21964 whole entry, looked up): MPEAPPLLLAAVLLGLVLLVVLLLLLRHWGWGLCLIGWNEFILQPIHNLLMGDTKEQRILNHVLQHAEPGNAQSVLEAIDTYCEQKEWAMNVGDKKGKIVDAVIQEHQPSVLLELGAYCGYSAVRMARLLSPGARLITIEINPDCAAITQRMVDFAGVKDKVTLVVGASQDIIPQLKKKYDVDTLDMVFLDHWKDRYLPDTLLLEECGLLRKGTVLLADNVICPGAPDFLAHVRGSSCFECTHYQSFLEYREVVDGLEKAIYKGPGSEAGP
Nicotinamide N-methyltransferase (Homo sapiens), sequence (P40261 whole entry, looked up): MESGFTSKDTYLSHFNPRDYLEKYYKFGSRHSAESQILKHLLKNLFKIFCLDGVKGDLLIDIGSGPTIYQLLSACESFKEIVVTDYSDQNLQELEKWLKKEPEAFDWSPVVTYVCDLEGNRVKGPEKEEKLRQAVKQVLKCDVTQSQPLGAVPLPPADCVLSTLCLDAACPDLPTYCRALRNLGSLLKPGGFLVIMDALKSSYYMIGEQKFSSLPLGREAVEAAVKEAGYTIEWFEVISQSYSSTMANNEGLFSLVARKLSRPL

For the molecule `Cc1ccc(C(=O)O)c2c1N[C@@H](c1ccc(Cl)cc1)[C@H]1CC=C[C@@H]21`, the values for the activity in experiment [1], in experiment [3] and in experiment [4] were 2.12%, 0.978% and 2.78%, respectively. In experiment [2], the activity change, negative = inhibition stood at 0.676%.

As for `O=C(NCc1ccccc1)c1ccc2c(=O)nc3c(-c4ccccc4F)n[nH]n3c2c1`, the activity in experiment [1] was -13.3%; in experiment [3], -8.4%; in experiment [4], -13.5%. For the same molecule, the Potency in experiment [2] is 0.121 µM (active).

Consider `Cc1cnc(CCNC(=O)Nc2ccc3c(c2)OCCO3)n1C1CCC1`, for which the activity is 2.74% in experiment [1], -5.7% in experiment [3] and 1.37% in experiment [4]. In experiment [2], the activity change, negative = inhibition was -0.0713%.

As to `Cc1cccc(-c2nnc3n(CCc4ccccc4)c(=O)c4ccccc4n23)c1`, the activity was -4.01% in experiment [1], -11.5% in experiment [3] and -10% in experiment [4]. The Potency entry in experiment [2] was “inactive”.

As for `CCCCN1C(=O)c2cc(C(=O)NCc3ccc(OC)cc3OC)nn2CC1(C)C(=O)NC1CCCC1` (stereo not given), the activity is 0.43% in experiment [1], -36.8% in experiment [3] and -3.65% in experiment [4]. In addition, the activity change, negative = inhibition in experiment [2] was 0%.

On to `CCN(CC)CCCNC(=O)CCc1nnc2n(Cc3ccccc3)c(=O)c3ccccc3n12`, for which the activity was 1.43% in experiment [1], -2.92% in experiment [3] and 0.626% in experiment [4]. In experiment [2], the activity change, negative = inhibition was found to be 0%.

On to `COc1ccc(CN2CCCC(COc3ccccc3C(=O)NC3CC3)C2)c(OC)c1` (stereo not given), for which the activity in experiment [1] was found to be 4.91%; in experiment [3], 1.02%; in experiment [4] it was 1.19%. Further, the activity change, negative = inhibition in experiment [2] came to 4.18%.

Regarding `C[S+](=O)([O-])N1CCC(Cn2ccc3c(N4CCOCC4)nc(-c4cccc5[nH]ncc45)cc32)CC1`, the activity in experiment [1] is -13.4%; in experiment [3] it was -5.17%; in experiment [4], -54.3%. Besides, the activity change, negative = inhibition in experiment [2] was -3.16%.

Take `Cn1nccc1-c1cc2c(cn1)CN(Cc1ccncc1)CCN2`: the values for the activity in experiment [1], in experiment [3] and in experiment [4] were 1.75%, -4.82% and 0.453%, respectively. In experiment [2], the activity change, negative = inhibition is 1.99% [at 85.7 µM].

In the case of `c1ccc(Cn2cc(CN3CCN(c4ccncc4)CC3)c(-c3cc4ccccc4o3)n2)cc1`, the results for the activity in experiment [1], in experiment [3] and in experiment [4] were 5.39%, 1.15% and 6.65%, respectively. Further, in experiment [2], the activity change, negative = inhibition was 12.1%.

Regarding `O=C1COc2ccc(-c3cccc(O)c3)nc2CN1Cc1ccc(C(F)(F)F)cc1`, the activity was -39% in experiment [1], -22.9% in experiment [3] and -51.9% in experiment [4]. For the same molecule, the activity change, negative = inhibition in experiment [2] is -7.53% [at 85.7 µM].

Regarding `O=C(CCc1nnc2n(Cc3ccc(Cl)cc3)c(=O)c3ccccc3n12)N1CCC(N2CCCCC2)CC1`, the activity in experiment [1] was -4.51%; in experiment [3], -21.6%; in experiment [4], 0.847%. Besides, the activity change, negative = inhibition in experiment [2] is -0.992%.

As to `Cn1cnc(CN2CCNc3cc(Nc4ccccc4)ncc3C2)c1`, the activity is 7.14% in experiment [1], 4.88% in experiment [3] and -5.41% in experiment [4]. In experiment [2], the activity change, negative = inhibition is 2.31% [at 85.7 µM].

As for `O=C(Cn1c(=O)oc2cc(S(=O)(=O)N3CCCC3)ccc21)Nc1ccc(F)c(Cl)c1`, the results for the activity in experiment [1], in experiment [3] and in experiment [4] were -3.81%, -2.29% and -63.9%, respectively. Further, the activity change, negative = inhibition in experiment [2] was determined as 1.53%.

For the molecule `O=C(Cn1c(=O)oc2cc(S(=O)(=O)N3CCCC3)ccc21)NCCC1=CCCCC1`, the activity in experiment [1] was -0.904%; in experiment [3], 1.35%; in experiment [4], -61.9%. For the same molecule, in experiment [2], the activity change, negative = inhibition worked out at 0.588%.

Regarding `CCCn1c(=O)c2ccccc2n2c(=O)n(CC(=O)c3cc(C)ccc3C)nc12`, the activity is 1.84% in experiment [1], -36.8% in experiment [3] and -0.0841% in experiment [4]. Moreover, the activity change, negative = inhibition in experiment [2] turned out to be 0%.

On to `O=C(NCCc1ccc(Cl)cc1)c1ccc2c(=O)[nH]c3c(C(=O)NC4CCCC4)sc(=S)n3c2c1`, for which the activity in experiment [1] was -38.3%; in experiment [3], -77.1%; in experiment [4] it was -66.5%. The Potency in experiment [2] was 27.1 µM (active).

For `Cc1cccc(N2CCN(C(=O)CCc3nnc4n(CC(C)C)c(=O)c5ccccc5n34)CC2)c1C`, the activity in experiment [1] was 4.82%; in experiment [3], -69.8%; in experiment [4] it was 4.08%. Further, in experiment [2], the activity change, negative = inhibition amounted to 2.51%.

Consider `O=C(CCc1nnc2n(Cc3ccccc3Cl)c(=O)c3ccccc3n12)N1CCC(N2CCCCC2)CC1`, for which the figures for the activity in experiment [1], in experiment [3] and in experiment [4] were 0%, -1.92% and 0%, respectively. In experiment [2], the activity change, negative = inhibition amounted to 0.582%.

Turning to `Cc1ccc2nc(CN(C)C(=O)C3CCC(=O)N(C4CCCCCC4)C3)[nH]c2c1` (stereo not given), the activity is -3.1% in experiment [1], -9.1% in experiment [3] and -9.49% in experiment [4]. Moreover, the activity change, negative = inhibition in experiment [2] is -4.65%.

As to `Cc1noc(C)c1[S+](=O)([O-])N1CCn2c(nn(-c3ccc(C(F)(F)F)cc3)c2=O)C1`, the activity in experiment [1] was -1.02%; in experiment [3], -3.73%; in experiment [4] it was -10.3%. The activity change, negative = inhibition in experiment [2] was -1.81%.

Take `Nc1nc(NCc2ccc(Cl)cc2Cl)cc(C2CC(O)C2)n1` (stereo not given): the activity in experiment [1] is 1.79%; in experiment [3], -23.3%; in experiment [4], -0.704%. Moreover, the activity change, negative = inhibition in experiment [2] was -2.38%.

For `CCCn1c(=O)c2cc(F)ccc2n2c(SCc3c(F)cccc3Cl)nnc12`, the activity is 4.81% in experiment [1], -24.8% in experiment [3] and 0.382% in experiment [4]. Also, the activity change, negative = inhibition in experiment [2] amounted to 0.239%.

Turning to `CCCn1c(=O)c2ccccc2n2c(=O)n(CC(=O)c3cccc(Cl)c3)nc12`, the activity in experiment [1] is -8.93%; in experiment [3], -46.1%; in experiment [4], -9.61%. Moreover, the activity change, negative = inhibition in experiment [2] is -4.81%.

Turning to `Cn1c(=O)n(C)c2cc(S(=O)(=O)N3CCN(C4CCCCC4)CC3)ccc21`, the activity was -4.43% in experiment [1], -8.71% in experiment [3] and -5.99% in experiment [4]. In experiment [2], the activity change, negative = inhibition was -0.234%.

`CC1CCCCN1CCNC(=O)Cn1ccc2cc(S(=O)(=O)N3CCCCC3)ccc21` (stereo not given): the activity in experiment [1] is 0.614%; in experiment [3], -0.249%; in experiment [4], -1.89%. Further, the activity change, negative = inhibition in experiment [2] was determined as 0%.

Take `Cn1c(C(=O)NCCN2CCCCC2)cc2c1CCN(Cc1cccc(F)c1)C2`: the figures for the activity in experiment [1], in experiment [3] and in experiment [4] were 7.65%, 7.53% and 7.04%, respectively. For the same molecule, the activity change, negative = inhibition in experiment [2] came out at 15.7%.

As to `c1ccc(-c2cc3c(cn2)NCCN(Cc2ccccn2)C3)cc1`, the activity in experiment [1] is 1.39%; in experiment [3], -8.79%; in experiment [4], -1.82%. Also, the activity change, negative = inhibition in experiment [2] is 3.72% [at 85.7 µM].

As for `O=C(Cc1ccsc1)Nc1ccc2c(N3CCCC3)ncnc2c1`, the activity in experiment [1] is 0.696%; in experiment [3] it was 3.05%; in experiment [4], -6.83%. The activity change, negative = inhibition in experiment [2] came out at 4.54%.

In the case of `Cc1noc2c(N3CCOCC3)cc(-c3cccs3)nc12`, the activity is -4.75% in experiment [1], -22.1% in experiment [3] and -11.9% in experiment [4]. For the same molecule, in experiment [2], the activity change, negative = inhibition stood at 2.07% [at 85.7 µM].
